Measured values: ChEMBL document CHEMBL3988442, “University of Dundee, Small-Polar-MMV Screening Library” (2021)
The whole screen tested about 48,000 compounds, of which about 13,000 (27%) showed an effect of 50% or more. The list shows a part of the results.

Test system: Wolbachia pipientis
Test: Anti-Wolbachia Cell-Based Screen
Type: functional
Set-up: scale not given: in the data most compounds retested in dose-response had high values
Conditions: 5 µM

Row | SMILES | Percent Effect [%]
1 | Cc1cc(C)n(CC2CCCN2C(=O)CCCc2ccccn2)n1 (centres undefined) | -3.027
2 | CN(C)CCNC(=O)c1sc2ccccc2c1C1CCC(CN)CC1.Cl (centres undefined) | 88.67
3 | CCN1CCN(S(=O)(=O)c2cn(C(C)C)cn2)c2ccccc21 | -8.79
4 | Cc1cccc(CN2CC3(CCN(S(=O)(=O)C4CC4)CC3)OCC2=O)n1.O=C(O)C(F)(F)F | 102.5
5 | CCCn1ncc(C2CC(=O)NCc3nc4cc(C)ccn4c32)c1C (centres undefined) | 7.732
6 | Cn1cc(CNC2CCc3ncnn3C2)c(-c2cccnc2)n1 (centres undefined) | -2.662
7 | COc1ccc(N(C)C(=O)c2ccc(Cl)c(S(C)(=O)=O)c2)cn1 | -5.224
8 | Cc1nn(C)c2nc(NC(C)c3n[nH]c(=O)[nH]3)sc12 (centres undefined) | 96.4
9 | CCOCCNCC1CCN(CCO)CC1 | -14.57
10 | CCn1cc(CN2CCCC2c2nc(C(C)C)no2)cc1C#N (centres undefined) | -5.015
11 | CNC(=O)[C@H]1C[C@@H]2CN(Cc3csc(C)n3)C[C@@H]2N1S(C)(=O)=O.O=C(O)C(F)(F)F | 110
12 | CS(=O)(=O)N1CCC2(CC1)CC(CC(=O)NC1CC1)c1ccccc12 (centres undefined) | 17.75
13 | Cc1cc(CN(C2CC2)C(C)C(C)C)no1 (centres undefined) | 5.492
14 | Cc1ccoc1C(=O)NC(CC(C)C)C(=O)N1CCC(CO)CC1 (centres undefined) | -14.58
15 | CSc1ncc(C(=O)N2CCN(c3ccccc3C)CC2C)cn1 (centres undefined) | -7.257
16 | Cc1cccc(OCCNC(=O)CN2CCCC2Cn2cncn2)c1 (centres undefined) | 115.7
17 | Cc1ncc2c(n1)CN(Cc1noc(C3CC3)n1)CC2 | 2.312
18 | COc1ncccc1CNC(=O)C1CC(=O)N(C)C1 (centres undefined) | -5.362
19 | CN(C)S(=O)(=O)N1CC(c2nc(-c3ccsc3)no2)C1 | -5.352
20 | Cc1ccc(CNS(=O)(=O)CCCC#N)cc1F | 111.5
21 | CC(C)NCC1(O)CCCN(CCC2CCCCC2)C1=O (centres undefined) | -46.74
22 | O=C(c1cccnc1-c1ccc2c(c1)OCCO2)N1CCCC1 | -9.168
23 | CCNC(=O)NCc1cccc(N2CC=CC2)c1 | -0.5505
24 | CCOCC(=O)N1CCC2(CC1)CC(c1ccccc1)CO2 (centres undefined) | 118.3
25 | NC(=O)CCN(C(=O)CSc1ccc(F)cc1)c1ccc(F)cc1 | -8.487

Row | SMILES | Percent Effect [%]
26 | CCc1cc(=O)[nH]c2nnc(SCC(=O)NC)n12 | -1.194
27 | CCc1nccn1CCC(=O)N1CCCC1c1ccc(F)cc1 (centres undefined) | 18.71
28 | O=C(c1ccc(OCC2CC2)cc1)N1CCOCC1c1ncon1 (centres undefined) | -1.778
29 | Cc1cc(C)n(CC2CCCN2C(=O)c2cnc3n[nH]c(C)c3c2)n1 (centres undefined) | 152.9
30 | CCN1CCC(CNC(=O)NCc2cc(-c3ccc(C)cc3)no2)C1 (centres undefined) | 6.048
31 | Cc1cnn(C2CN(CC(=O)NCc3ccccn3)C2)c1 | 0.4192
32 | Cc1ccccc1C(=O)N1CC[C@H](O)[C@@H](N2CCOCC2)CC1 | 126.5
33 | Cc1nc(CN2CCC3(CCCN(Cc4cccnc4)C3)C2=O)cs1.O=C(O)C(F)(F)F.O=C(O)C(F)(F)F.O=C(O)C(F)(F)F (centres undefined) | 115.5
34 | CC(C)C(=O)NC1CCCN(C(=O)c2cc(Cl)ccc2O)C1 (centres undefined) | 122.5
35 | Cc1cccc(-c2nnn3c2COC(CNS(=O)(=O)C2CC2)C3)c1 (centres undefined) | -1.824
36 | O=C(NC[C@]1(O)CCN(Cc2ccccc2F)C[C@H]1O)c1c[nH]cn1 | 105
37 | Cc1nnc2n1CCN(CC(O)CN1CCC(C)CC1)C2 (centres undefined) | -0.2217
38 | CN(C)c1ncccc1CNC(=O)NCc1cccs1 | 101
39 | CC(C)COC(C)C(=O)N1CCN(S(C)(=O)=O)CC1 (centres undefined) | -15.22
40 | CN1CCN(CC(=O)NCc2ccco2)Cc2ccccc21 | -30.17
41 | C=C(C)COCCNC(=O)N1CCc2c(cccc2OC)C1 | -14.6
42 | OC(COc1ccc2c(c1)OCO2)CN1CC(n2cccn2)C1 (centres undefined) | -5.514
43 | Cl.Cl.O=C(NCc1cncc2c1CCN(C1CCOC1)C2)c1ccco1 (centres undefined) | 112.9
44 | COCc1nc(C(=O)N2CCCCC2Cn2cc(C)cn2)cs1 (centres undefined) | 2.393
45 | Cn1nnn(-c2ccc(NS(=O)(=O)c3ccc(Br)cc3)cc2)c1=O | -3.296
46 | CCOC1CC2(CCN(Cc3cccn3C)CC2)C1.O=C(O)C(F)(F)F | 0.1287
47 | Cn1ccnc1CN1CCCN(C(=O)c2ccc3[nH]nnc3c2)CC1 | 102.4
48 | Cc1cccnc1[C@H](C)NC(=O)c1cccc(CC2CCNCC2)c1 | -20.86
49 | CCN(Cc1ccoc1)C(C(N)=O)c1ccc(Br)cc1 (centres undefined) | 13.69
50 | CN(C)S(=O)(=O)N1CC[C@]2(C[C@H](OCc3ccncc3)CO2)C1.O=C(O)C(F)(F)F | 20.75

Row | SMILES | Percent Effect [%]
51 | Cc1ccccc1CSc1nc(N)cc(N2CCOCC(CO)C2)n1 (centres undefined) | 4.884
52 | Cc1c(I)cccc1C(=O)NCc1nnc[nH]1 | -11.57
53 | COCCc1noc(CN2CCC3(CCCO3)CCC2=O)n1 (centres undefined) | -3.143
54 | O=C(NCCN1CCCCC1)c1scnc1Cl | 1.584
55 | CCCOCCn1ncc(N2CCc3ccccc3C2)cc1=O | -4.867
56 | O=C(c1ccc(O)cn1)N1CCOC(c2ccc(Cl)c(Cl)c2)C1 (centres undefined) | -8.844
57 | Cc1ccc2c(n1)N(CCN(C)C)CCN(Cc1c(C)noc1C)C2.O=C(O)C(F)(F)F.O=C(O)C(F)(F)F.O=C(O)C(F)(F)F | 11.23
58 | Cn1c(=O)c2cc(C(=O)NCCOCC(F)(F)F)ccc2n(C)c1=O | 109.9
59 | c1cc2c(cc1-c1noc3c1CN(C1CCC1)CC3)OCO2 | -7.391
60 | O=C(NC[C@H]1CCCO1)c1ccc(S(=O)(=O)N2C[C@@H]3C[C@H]2CN3)cc1 | -5.829
61 | COc1ccccc1CN1C(=O)O[C@@H]2CN(C(C)C)C[C@@H]21 | 11.8
62 | CN(Cc1ccc2nsnc2c1)CC1(O)CCNC1 (centres undefined) | 4.818
63 | CC(C)CN1CCC(c2nnc(CN3CCCC3)n2C2CC2)CC1 | 11.32
64 | CC1CCN(C(=O)C2CCCN(C(=O)Nc3ccccn3)C2)CC1 (centres undefined) | -1.039
65 | Cc1ccc(C(=O)N2CCCCC2c2[nH]ncc2S(C)(=O)=O)cn1 (centres undefined) | 107.9
66 | CC(C)(O)CCc1ccc(C(=O)N2CCN(CCS(C)(=O)=O)CC2)cc1 | -13.16
67 | CC(C)NCc1nc(-c2ccc3c(c2)OCO3)c[nH]1.Cl.Cl | 8.786
68 | COc1ccc(-c2nc3c([nH]2)CCNC3)c(OC)c1OC | -10.21
69 | COc1ccc(F)cc1-n1cnc(CCNC(C)=O)c1 | -9.257
70 | O=C(C1CN(c2ncc(F)cn2)CC12CCOCC2)N1CCOCC1 (centres undefined) | -0.101
71 | O=C(COCC1CCCO1)N1CCCN(Cc2ccccc2F)CC1 (centres undefined) | -31.39
72 | Cc1cnn(CCCNC(=O)C2CCCCN2Cc2ccncc2)c1 (centres undefined) | -11.5
73 | O=C(c1ccnc(-n2ccnc2)c1)N1CCCC(n2cccn2)C1 (centres undefined) | 103.2
74 | Cc1nn(C)c(N(C)C)c1CNCc1cccc(CN(C)C(C)C)c1 | 4.552
75 | COc1cccc([C@H]2CN(C(=O)c3noc4c3CCCC4)C[C@@H]2N)c1 | -1.914

Row | SMILES | Percent Effect [%]
76 | CSc1ccc(C(=O)N2C[C@H]3CC[C@@H]2CN(Cc2cccnc2)C3)cc1 | 37.83
77 | O=C(NCc1cc[nH]n1)N1CCN(c2ccccc2Cl)CC1 | 14.41
78 | CN(C)CCNC(=O)c1cc2n(n1)CCN(C(=O)c1ccc[nH]1)C2 | -27.47
79 | COc1ccc(F)c(CN2CCCC(O)(CNC3CCCCC3)C2=O)c1 (centres undefined) | -6.817
80 | COCC1CN(C(=O)[C@H]2CCCO2)Cc2nnn(CC3CC3)c21 (some centres undefined) | -4.44
81 | COC(=O)c1cnc(C(=O)N(c2ccc(OC)c(F)c2)C(C)C)cn1 | -7.917
82 | Cn1ccnc1CN1CCN(Cc2ccccc2)[C@@H]2CS(=O)(=O)C[C@@H]21 | 89.31
83 | COc1ccc(F)c(-c2nccn2CCN2CCCC2)c1 | -4.269
84 | CCCS(=O)(=O)N1CCC2(CCCN(Cc3cccc(F)c3F)C2=O)C1 (centres undefined) | -35.96
85 | CCN(C(c1ccc(OC)cc1)c1cccnc1)S(C)(=O)=O (centres undefined) | 3.822
86 | Cc1nc(CN2Cc3cn(C)nc3C(COCC3CC3)C2)cs1 (centres undefined) | -15.47
87 | O=C(c1cscn1)N1CC[C@H]2C[C@H](c3nnc(C4CC4)o3)O[C@@H]2C1 | 101.5
88 | c1ccc(OCCCn2ccnc2-c2cn(C3CCNCC3)nn2)cc1 | 87.94
89 | CC(C)n1cccc1C(=O)N1CC[C@@H](NC(=O)c2ccccn2)[C@H](O)C1 | 9.129
90 | CC(O)CN1CCN(C(=O)c2ccn(-c3cccc(Cl)c3)n2)CC1 (centres undefined) | 1.72
91 | Cc1cc(C)c(CNC(=O)N2CCCN(C(=O)C(C)C)CC2)c(C)c1 | -1.6
92 | CC(C)(C)OC(=O)NCC(=O)NCc1ccc(Cl)s1 | 16.63
93 | N[C@@H]1CC[C@@H]1NC(=O)c1ccccc1OC(F)(F)C(F)F | -9.663
94 | CC(C)(C)CN[C@@H]1CO[C@H](CNC(=O)c2cccs2)[C@H]1O | -6.649
95 | COc1ccc2nc(C3CC3)cc(C(=O)NCCc3nnc[nH]3)c2c1 | -12.63
96 | O=C(C1CCCC1)N1CCC(c2n[nH]c3nccnc23)CC1 | 136.1
97 | O=C(O)C(F)(F)F.O=C(c1cnccn1)N1CCc2ncnc(-c3cccnc3)c2CC1 | -7.804
98 | CCOCCCn1c(NC(=O)c2cc(C)on2)nc2ccccc21 | 95.91
99 | CCCNC(=O)Nc1ccc2c(c1)N(S(=O)(=O)CC)CC2 | 85.58
